The source made the active and inactive calls. How the source made its calls: active means hit-call score of the fitted dose curve at least 0.9, where 1 is the maximum; inactive means score below 0.9.
These compounds were tested against Hypoxia-inducible factor 1-alpha (Homo sapiens) (UniProt Q16665) (assay: ATG_HIF1a_CIS: Attagene CIS-FACTORIAL HepG2 Assay for human Hypoxia Inducible Factor 1 (HIF1A) (AID 2282951)). Conditions: HepG2 Attagene cis-factorial HIF1a reporter transcription; actives raise or lower the signal.
Chain of Hypoxia-inducible factor 1-alpha (Homo sapiens) (Q16665 whole entry, looked up): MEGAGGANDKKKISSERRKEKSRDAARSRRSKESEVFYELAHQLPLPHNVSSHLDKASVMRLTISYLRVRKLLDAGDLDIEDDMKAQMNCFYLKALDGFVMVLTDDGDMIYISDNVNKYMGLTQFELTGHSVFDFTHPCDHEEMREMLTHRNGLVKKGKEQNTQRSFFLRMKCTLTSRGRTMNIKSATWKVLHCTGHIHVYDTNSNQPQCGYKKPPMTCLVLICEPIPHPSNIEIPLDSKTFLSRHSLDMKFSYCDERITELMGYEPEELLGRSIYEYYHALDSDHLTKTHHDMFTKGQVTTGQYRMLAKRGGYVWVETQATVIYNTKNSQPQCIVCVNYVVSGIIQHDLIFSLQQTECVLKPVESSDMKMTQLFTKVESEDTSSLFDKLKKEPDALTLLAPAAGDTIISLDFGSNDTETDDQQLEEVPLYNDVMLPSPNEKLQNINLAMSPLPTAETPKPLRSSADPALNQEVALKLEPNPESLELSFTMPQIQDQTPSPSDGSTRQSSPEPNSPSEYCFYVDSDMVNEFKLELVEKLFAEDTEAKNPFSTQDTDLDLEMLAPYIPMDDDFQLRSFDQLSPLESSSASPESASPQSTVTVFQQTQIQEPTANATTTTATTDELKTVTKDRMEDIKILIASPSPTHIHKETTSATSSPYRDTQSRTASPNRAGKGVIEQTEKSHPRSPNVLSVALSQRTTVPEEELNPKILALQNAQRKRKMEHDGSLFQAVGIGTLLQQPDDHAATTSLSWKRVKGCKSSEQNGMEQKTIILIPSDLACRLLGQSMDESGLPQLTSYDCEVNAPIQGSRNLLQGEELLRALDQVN
Experimental: ATG_CIS is a cell-based, multiplexed-readout assay that uses HepG2, a human liver cell line, with measurements taken at 24 hours after chemical dosing in a 24-well plate.ATG_HIF1a_CIS is one of 52 assay component(s) measured or calculated from the ATG_CIS assay. It is designed to make measurements of mRNA induction, a form of inducible reporter, as detected with fluorescence intensity signals by Reverse transcription polymerase chain reaction (RT-PCR) and Capillary electrophoresis technology.Data from the assay component ATG_HIF1a_CIS was analyzed into 1 assay endpoint. This assay endpoint, ATG_HIF1a_CIS, was analyzed with bidirectional fitting relative to DMSO as the negative control and baseline of activity. Using a type of inducible reporter, measures of mRNA for gain or loss-of-signal activity can be used to understand the reporter gene at the transcription factor-level as they relate to the gene HIF1A. Furthermore, this assay endpoint can be referred to as a primary readout, because this assay has produced multiple assay endpoints where this one serves a reporter gene function. To generalize the intended target to other relatable targets, this assay endpoint is annotated to the dna binding intended target family, where the subfamily is basic helix-loop-helix protein.
Human liver HepG2 cells are transiently transfected with multiple reporter transcription units (MRTUs) in 6-well plates using FuGene 6 reagent (Roche; 3 ml FuGene/1 mg DNA). The MRTU constructs are regulated by a cis-regulating element (promoter). […] A major difference between the CIS and TRANS system is that in CIS activities of endogenous TFs are measured, whereas the TRANS assay evaluates changes in activities of exogenous, chimeric NR-Gal4 proteins. […] At the end of 24 hour incubation, total RNA was isolated using TriZol reagent (Invitrogen). The isolated RNA is then reverse-transcribed using oligo(dT) primer and Mo-MLV reverse transcriptase (Invitrogen) with DNAse I (Ambion) treatment for 30 min. The one-tenth of the produced cDNA was amplified by PCR using Taq DNA polymerase (Invitrogen) and two reporter sequence-specific primers. The PCR products were fluorescently labeled by primer extension with 6-arboxyfluorescein (6-FAM) 5'-labeled reporter sequence-specific primer (2 min at 95 C, 20 s at 68 C and 10 min at 72 C) and these products were digested with 5U of HpaI (New England Biolabs) for 2h at 37 C. The fragments were purified using Qiaquick PCR columns (Qiagen), analyzed on an ABI 3130xL genetic analyzer (Applied Biosystems) with peak positions identified by using a set of X-rhodamine (ROX)-labeled MapMarker1000 molecular weight standards (BioVentures). The raw capillary electrophoresis data was processed using Attagraph software (Attagene).
With CCOC(C=C(C)CCC=C(C)C)OCC the outcome was “inactive”. For O=C(O)C(F)(F)C(F)(F)C(F)(F)C(=O)O, the outcome was “inactive”. With CSc1ccc(Cl)cc1 the outcome was “inactive”. With O=C=Nc1cccc2c(N=C=O)cccc12 the outcome was “inactive”. In the case of O=C1c2c(O)ccc(Nc3ccc(CCO)cc3)c2C(=O)c2c([N+](=O)[O-])ccc(O)c21, the outcome is reported as “inactive”. C[Si](Cl)(Cl)CCC(F)(F)C(F)(F)C(F)(F)C(F)(F)C(F)(F)C(F)(F)F was tested, and the outcome was “inactive”. For OCCC(O)CO (stereo not given), the outcome was “inactive”. For COC(F)(C(F)F)C(F)(F)F (stereo not given), the outcome was “inactive”. For O=C(Cl)c1ccc(Cl)cc1Cl, the outcome was “inactive”. With Nc1cc([N+](=O)[O-])cc(Cl)c1O the outcome was “inactive”. In the case of C[Si](C)O[Si](C)C, the outcome is reported as “inactive”. In the case of COCCC(=O)OC, the outcome is reported as “inactive”. O=C(O)C(F)(F)C(F)(F)C(F)(F)C(F)(F)C(F)(F)C(F)(F)C(F)F was tested, and the outcome was “inactive”. O=C(O)CCC(F)(F)C(F)(F)C(F)(F)C(F)(F)C(F)(F)C(F)(F)C(F)(F)F was tested, and the outcome was “inactive”. In the case of CCN=c1cc2oc3cc(NCC)c(C)cc3c(-c3ccccc3C(=O)OCC)c-2cc1C, the outcome is reported as “inactive”. For Cc1ccc2c(c1)OCC(=O)CO2, the outcome was “inactive”. For CC(=O)CCC(C)C, the outcome was “inactive”. In the case of CC(C)CC=C(C=O)c1ccccc1, the outcome is reported as “inactive”. CCCCCCCC/C=C\CCCCCCCC(=O)N(C)CC(=O)O was tested, and the outcome was “inactive”. In the case of NC(=O)C(F)(F)C(F)(F)C(F)(F)C(F)(F)C(N)=O, the outcome is reported as “inactive”. NC(=O)C(F)(F)C(F)(F)C(F)(F)C(F)F was tested, and the outcome was “inactive”. For CCC(C)CO (stereo not given), the outcome was “inactive”. For Cc1ccc(O)c(-n2nc3ccccc3n2)c1, the outcome was “inactive”. With Cc1ccc(S(=O)(=O)C(I)I)cc1 the outcome was “inactive”. With CC(C)C(=O)OCc1ccccc1 the outcome was “inactive”. In the case of Cc1cc(C)c(O)c(C(C)(C)C)c1, the outcome is reported as “inactive”. NCC(F)(F)C(F)(F)C(F)(F)C(F)(F)C(F)(F)C(F)(F)C(F)(F)C(F)(F)F was tested, and the outcome was “inactive”. In the case of OCCCCC(F)(F)C(F)(F)C(F)(F)C(F)(F)F, the outcome is reported as “inactive”. O=C1OC(=O)c2ccc3c4c(ccc1c24)C(=O)OC3=O was tested, and the outcome was “inactive”. With CCn1c2ccccc2c2ccccc21 the outcome was “inactive”. In the case of CC(O)C#CC(C)O (stereo not given), the outcome is reported as “inactive”. With CCCCOC(=O)C(C)O (stereo not given) the outcome was “inactive”. With CC(C)(C)c1cc(Cc2cc(C(C)(C)C)c(O)c(C(C)(C)C)c2)cc(C(C)(C)C)c1O the outcome was “inactive”. In the case of NC(=O)C(F)(F)C(F)(F)C(F)(F)F, the outcome is reported as “inactive”. With CCCCC(CC)COC(=O)c1ccc(N(C)C)cc1 (stereo not given) the outcome was “inactive”. For FC(F)(F)C(F)(F)C(F)(F)C(F)(F)C(F)(F)C(F)(F)CC[Si](Cl)(Cl)Cl, the outcome was “inactive”. For NC(O)(C(F)(F)F)C(F)(F)F, the outcome was “inactive”. For CC1=CCC2C(=O)OC(=O)C2C1 (stereo not given), the outcome was “inactive”. With OCCCc1cccnc1 the outcome was “inactive”. NC(=O)C(F)(F)C(F)(F)C(F)(F)C(F)(F)C(F)(F)C(F)(F)C(F)(F)F was tested, and the outcome was “inactive”.
